Shown are actives, neighbours in structure and some others; about 2.7% of the full set was active somewhere.
MRP1 act: MRP-1 activation. H69AR cells + doxorubicin, viability rescue, CellTiter-Glo. viability increase, % at 10 µM. 140,000 tested, 0.61% active. AID 799;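 active = viability gain under doxorubicin at or above a set limit, the compound median plus 3 SD, cut at about 4.7% in these data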;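 also: MRP-1 overexpressing cells given doxorubicin 25 µM after compound pretreatment; 18-22 h compound pretreatment then 72 h with doxorubicin before readout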
MRP reversal: reverses drug resistance mediated by MRP; H69AR cells + 2 uM doxorubicin, CellTiter-Glo, 72 h; differential viability (reversal), % at 10 µM; 85,000 tested, 0.04% active; AID 602;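 active = viability drop by adding the cancer drug above about 55%, with treated viability meeting a 40% cutoff, limit read from the data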;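 also: larger differential means the compound sensitizes cells more to doxorubicin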
ERb coact inh: blocks coactivator binding to human estrogen receptor beta; inhibition, % at 25.6 µM; TR-FRET ER-beta LBD / SRC1-Cy5 peptide binding; receptor agonist-loaded with 1 µM estradiol; 86,000 tested, 1.3% active; Q92731; AID 633;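 active = compounds whose percent inhibition of the receptor-coactivator binding signal exceeds about 50% in the single-dose screen, limit read from the data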
Target sequence (Q92731 whole entry, looked up, the tested form may be a part): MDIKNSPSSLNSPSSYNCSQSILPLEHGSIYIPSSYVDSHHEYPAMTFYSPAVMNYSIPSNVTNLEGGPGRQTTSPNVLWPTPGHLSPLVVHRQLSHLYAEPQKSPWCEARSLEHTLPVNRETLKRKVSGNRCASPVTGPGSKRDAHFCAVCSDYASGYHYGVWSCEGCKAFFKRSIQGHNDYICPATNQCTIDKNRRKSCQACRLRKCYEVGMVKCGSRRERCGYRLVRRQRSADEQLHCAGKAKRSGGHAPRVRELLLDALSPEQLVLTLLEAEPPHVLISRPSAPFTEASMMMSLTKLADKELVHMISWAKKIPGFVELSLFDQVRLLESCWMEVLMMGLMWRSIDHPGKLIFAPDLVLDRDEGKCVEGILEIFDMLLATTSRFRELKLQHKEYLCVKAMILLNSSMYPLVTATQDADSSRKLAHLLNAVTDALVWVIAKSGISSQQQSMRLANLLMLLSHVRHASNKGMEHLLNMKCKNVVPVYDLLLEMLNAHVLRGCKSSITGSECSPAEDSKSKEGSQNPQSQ
ERa coact inh: ER-alpha (human) coactivator binding inhibition. AID 629. TR-FRET ER-alpha LBD / SRC-1 peptide, estradiol-bound. inhibition, % at 25.6 µM. P03372. 86,000 tested, 1.7% active; in the data active = inhibition above about 50%
ERa SRC1 pot: enhances coactivator binding to human estrogen receptor alpha | 86,000 tested, 1.3% active | TR-FRET ERalpha-LBD/SRC-Cy5 coactivator binding, 2 h; 100 = basal binding, no effect | P03372 | coactivator binding (% of control), % at 25.6 µM | AID 639; in the data active = activity above about 200%;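 also: binding measured in presence of low estradiol as agonist stimulus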
Of the large screens only hits and unclear results are named; the others gave an inactive call; [ ] = remark or other dose.

Cc1ccc(C)c(/C(O)=C2/C(=O)C(=O)N(CCN3CCOCC3)C2c2ccco2)c1 (centres undefined)	ERb coact inh 50.9
COc1ccc(N2Cc3cccc(C(=O)O)c3C2=O)cc1	ERb coact inh 65, ERa coact inh 64
CCOC(=O)C1CCN(Cc2cnc(Oc3ccc(C(C)(C)C)cc3)s2)CC1	none (no result: MRP reversal, ERb coact inh, ERa coact inh, ERa SRC1 pot)
COc1ccc(Nc2nnc(SCC(=O)/C=C3/N(C)c4ccccc4C3(C)C)s2)cc1	none (no result: MRP reversal, ERb coact inh, ERa coact inh, ERa SRC1 pot)
Cc1nc(-c2ccccc2)nc2[nH]c(-c3ccccc3)cc(=O)c12	ERa SRC1 pot 334[fluorescence artefact?]
CCOC(=O)C(C)Oc1cccc2c(=O)n(CC(=O)Nc3ccc4c(c3)OCCO4)ccc12 (centres undefined)	ERa SRC1 pot 324
C/C(O)=C(\C#N)c1nc2ccccc2[nH]1	none (no result: MRP reversal, ERb coact inh, ERa coact inh, ERa SRC1 pot)
COc1ccc(C(=O)Nc2ccccc2C(N)=O)cc1	none
O=C(OCn1nnc2ccccc2c1=O)c1cc(-c2ccccc2)nc2ccccc12	none (no result: MRP reversal, ERb coact inh, ERa coact inh, ERa SRC1 pot)
Cn1ccnc1-c1nc2ccccc2[nH]c1=O	MRP reversal 81.9
COC(=O)c1ccc(COC(=O)c2ccc(S(=O)(=O)N3CCC(C)CC3)cc2)o1	ERa SRC1 pot 730
Clc1cccc(-c2nnc3sc(-c4ccccc4)nn23)c1	none (no result: MRP1 act)
O=c1oc2c3c4c(cc2s1)CCCN4CCC3	ERb coact inh 68.0[fluorescence artefact?], ERa coact inh 72.2[fluorescence artefact?]
CCN(CC)S(=O)(=O)c1cnccc1N1CCN(c2cccc(Cl)c2)CC1	none (no result: MRP reversal, ERb coact inh, ERa coact inh, ERa SRC1 pot)
c1ccc2c(c1)nnn2Cc1nnc2sc(-c3ccc4c(c3)OCCO4)nn12	none
Cc1ccc(S(=O)(=O)N2CCN(C(=O)CSc3ncc(C(F)(F)F)cc3Cl)CC2)cc1	ERa coact inh 69
CC(C)CCNC(=O)c1cc(-c2ccco2)nc2ccccc12	none
Cc1nc(C)c(CCNC(=O)c2ccccc2Br)s1	none (no result: MRP reversal, ERb coact inh, ERa coact inh, ERa SRC1 pot)
CCn1c(C(=O)N2CCCC(C(=O)NCCCc3ccccc3)C2)cc2sccc21 (centres undefined)	ERb coact inh 79.9[fluorescence artefact?]
N=C(N)SCc1nc2ccccn2c1Br	MRP1 act 7.9 (no result: MRP reversal, ERb coact inh, ERa coact inh, ERa SRC1 pot)
O=C(Nc1ccc2c(c1)OCO2)C1Cc2ccccc2CN1S(=O)(=O)c1cccs1 (centres undefined)	ERa coact inh 79[fluorescence artefact?]
COc1ccc(C(=O)CSc2nc(N)nc(SC)c2C#N)cc1	ERa SRC1 pot 480[fluorescence artefact?]
O=C1NC(=Nc2ccccc2)SC1Cc1cccc(Cl)c1Cl (centres undefined)	MRP1 act 5.7 (no result: MRP reversal, ERb coact inh, ERa coact inh, ERa SRC1 pot)
CSc1nc(N)nc(SCC(=O)c2ccccc2)c1C#N	none
COCCNS(=O)(=O)c1cc(C)c(C)cc1C	none (no result: MRP reversal, ERb coact inh, ERa coact inh, ERa SRC1 pot)
CCOC(=O)c1ccc(N2CN=C3SCC(=O)N3C2)cc1	MRP1 act 5.8
CCOC(=O)c1cnn(-c2nc(C)nc3sc4c(c23)CCC4)c1N	none (no result: MRP1 act)
C=CCn1c(SCc2csc(C)n2)nc2sc3c(c2c1=O)CCCCC3	none
O=C(NNC1=C(C(=O)C(F)(F)F)CCC1)c1cccc(Cl)c1	MRP1 act 6.5
O=C1CC(c2ccc(Cl)cc2)CC(O)=C1C=NCc1ccc(Cl)c(Cl)c1 (centres undefined)	none (no result: MRP reversal, ERb coact inh, ERa coact inh, ERa SRC1 pot)
Cn1c2ccccc2c2cc(C(=O)OCC(=O)N3CC(=O)Nc4ccccc43)sc21	ERa SRC1 pot 670.2[fluorescence artefact?]
O=c1cc(CSc2nnc(-c3cccs3)n2Cc2ccccc2)nc2sc3ccccc3n12	ERb coact inh 64.8, ERa coact inh 75.4[fluorescence artefact?]
CCOc1ccccc1NC(=O)c1cccc(NC(=O)CC(c2ccccc2)c2ccccc2)c1	MRP1 act 8.6 (no result: MRP reversal, ERb coact inh, ERa coact inh, ERa SRC1 pot)
Cc1cccc(NC(=O)c2sc3nc(-c4ccccc4)cn3c2C)n1	none
Cc1cccc(Oc2nc(CN3CCOCC3)nc3sc4c(c23)CCCC4)c1	none (no result: MRP reversal, ERb coact inh, ERa coact inh, ERa SRC1 pot)
COc1ccc(-c2cc3nnc(-c4ccccc4)nc3s2)cc1	ERb coact inh 66.4[fluorescence artefact?], ERa coact inh 62.9[fluorescence artefact?]
CC1CCCC(NC(=O)COC(=O)CCC2CCCC2)C1C (centres undefined)	none
COc1ccc(/C(C)=N/OC/C(O)=C(\C#N)c2nc3ccccc3[nH]2)cc1	none (no result: MRP reversal, ERb coact inh, ERa coact inh, ERa SRC1 pot)
CC(C)NC(=O)CSc1nc(-c2cccs2)cc(-c2ccccc2)c1C#N	ERa SRC1 pot 254.5
N#C/C(=C\c1ccccc1)C(=O)N(c1ccccn1)C1CCCCC1	none (no result: MRP reversal, ERb coact inh, ERa coact inh, ERa SRC1 pot)
Cc1nc2c(c(=O)n1CC1CCCO1)c1nc3ccccc3nc1n2CCC(C)C (centres undefined)	ERa coact inh 75.6 (no result: MRP1 act)
CCOC(=O)/C(=C\c1cccc(O)c1)c1nc2sc(C)c(C)c2c(=O)[nH]1	none (no result: MRP reversal, ERb coact inh, ERa coact inh, ERa SRC1 pot)
CC(C)c1ccc(CNc2ccc(N3CCOCC3)cc2)cc1	ERa SRC1 pot 530[fluorescence artefact?]
COc1cc(OC)cc(-n2c3nc4ccccc4nc3c3c(=O)n(CC4CCCO4)cnc32)c1 (centres undefined)	ERa coact inh 57.4[fluorescence artefact?] (no result: MRP1 act)
Cc1cccc(N2CCN(C(=O)C3CCCN(S(=O)(=O)c4cccc5cccnc45)C3)CC2)c1C (centres undefined)	none (no result: MRP1 act)
Cn1ccnc1SCC(=O)Nc1ccc2nc(SCC(=O)NC3CC3)sc2c1	ERa coact inh 53.1
Clc1cccc(-c2nn3c(-c4cccc(Cl)c4)nnc3s2)c1	ERa SRC1 pot 296 (no result: MRP1 act)
Cc1cc(C(=O)OCC(=O)N2CC(=O)Nc3ccccc32)c(C)n1-c1ccccc1	none (no result: MRP reversal, ERb coact inh, ERa coact inh, ERa SRC1 pot)
O=c1c2cc(N3CCOCC3)ccc2[nH]c(=S)n1CCCN1CCN(c2ccccc2F)CC1	none (no result: MRP reversal, ERb coact inh, ERa coact inh, ERa SRC1 pot)
C=CCn1c(SCc2cc(=O)n3ccsc3n2)nc2sc(C)c(C)c2c1=O	ERa coact inh 57[fluorescence artefact?] (no result: MRP1 act)
Cc1cc(C)n(-c2ccc(C(=O)OCC(=O)c3c(N)n(C)c(=O)n(C)c3=O)cc2)n1	none
CCc1ccccc1NS(=O)(=O)c1ccc2[nH]cc(C(=O)NCC3CCCO3)c(=O)c2c1 (centres undefined)	ERa coact inh 64.7
Cc1cccc(C(=O)N2CCN(c3ccc(C(F)(F)F)cn3)CC2)c1C	none
Cc1cccc(NC(=O)c2sc3nc(-c4ccc(F)cc4)cn3c2C)n1	ERa SRC1 pot 839[fluorescence artefact?]
CCOC(=O)C(C)S(=O)(=O)c1ccc(C(F)(F)F)cn1 (centres undefined)	none (no result: MRP reversal, ERb coact inh, ERa coact inh, ERa SRC1 pot)
Cc1nnc(Oc2ccccc2F)c2ccccc12	ERa coact inh 50.6
Cc1ccc(/C=C/C(=O)OCC(=O)Nc2cccc(S(=O)(=O)N(C)C)c2)o1	none (no result: MRP reversal, ERb coact inh, ERa coact inh, ERa SRC1 pot)
COc1ccc(N(C(=O)Cn2nnc3ccccc32)C2(C(=O)NC3CCCC3)CCCCC2)cc1	none (no result: MRP reversal, ERb coact inh, ERa coact inh, ERa SRC1 pot)
COC(=O)c1sc(NC(=O)c2cnccn2)c(C(=O)OC)c1C	ERa coact inh 52 (no result: MRP1 act)
CCOc1cccc(-c2nnc3sc(-c4cc(OC)c(OC)c(OC)c4)nn23)c1	ERa coact inh 73
COc1ccc(Cc2nn3c(-c4ccccc4OC)nnc3s2)cc1	none
CCOC(=O)C1=C(O)/C(=C/c2cn(CC(=O)NCC3CCCO3)c3ccccc23)SC1=Nc1ccc(C)cc1 (centres undefined)	ERa coact inh 78.2 (no result: MRP1 act)
CS(=O)(=O)N(CCc1ccccc1)CC(=O)Nc1ccc2c(c1)OCO2	ERa coact inh 61.9[fluorescence artefact?]

Compound activity: PubChem BioAssay, several laboratories
